Reference: PubChem BioAssay AID624168 (Sanford-Burnham Center for Chemical Genomics, 2012)
In all, about 360,000 compounds went through this assay and about 800 (0.22%) were called active. Only a selection was taken, and actives are over-represented in it overall. Unmarked numbers belong to inactive results.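 The calls were made as follows: active = activation of at least 8% versus controls, or a plate z-score of at least 8; inactive = the rest.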

Assay: compounds raising alpha-dystroglycan glycosylation – uHTS, Pro5-aDG cells, AlphaScreen, primary screen (AID 624168);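 also: Pro5 are CHO cells carrying HIG-tagged alpha-DG that lacks glycosylation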
Conditions: alpha-DG glycosylation AlphaScreen (IIH6), at 10 µM, active compounds read high; 0% Pro5, 100% B10-LARGE cell signal unless noted

Row | Structure (SMILES) | activation
1 | COC(=O)C1=C(c2ccc(F)cc2OCc2ccccc2)C[C@@H]2CC[C@H]1N2C(=O)NCc1ccc(Cl)cc1 | 0.6%
2 | COc1cc(C(=O)N2Cc3ccc(Br)cc3-n3nncc3C2)cc(OC)c1OC | -0.2%
3 | Cc1nc2ccccn2c1P(=S)(N1CCCCC1)N1CCCCC1 | -0.2% [setting not given]
4 | Cc1ccc(C2CN(C)CC2C(=O)c2ccc(F)cc2)cc1 (stereo not given) | 0% [setting not given]
5 | CNCC(O)c1cc(F)c(OCc2ccccc2)c(OCc2ccccc2)c1F (stereo not given) | 7.7% (active)
